# Test results taken from PubChem BioAssay (EPA / NIEHS).
# Several values for one entry are separate records, joined by “and”; a condition that tells them apart may be missing. Identical values can stand only once. A structure can be active in one record and inactive in another. Activity calls are given as the source filed them. Rule for the calls: active = hit-call score of the fitted dose curve at least 0.9, where 1 is the maximum; inactive = score below 0.9.
# Read-out: Thrombomodulin, THBD (gene 7056)
# Experiment: BSK_LPS_Thrombomodulin: BioMAP Diversity Plus: LPS Assay for Thrombomodulin Biomarker Activity (AID 2284296)
# Conditions: primary human HUVEC with PBMC
# Procedure, shortened: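 Thrombomodulin on the surface of LPS-activated endothelial/PBMC co-cultures was quantified by ELISA at 24 hours post-dosing, with DMSO as baseline. Parallel SRB total-protein staining flagged overt cytotoxicity.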
Compound,AC50,outcome
O=C(CC(=O)C(F)(F)C(F)(F)C(F)(F)F)c1cccs1,55.5 µM (active) and 54.2 µM (active),–
O=P(O)(O)CCC(F)(F)C(F)(F)C(F)(F)C(F)(F)C(F)(F)C(F)(F)C(F)(F)C(F)(F)F,–,inactive
O=C(O)C(F)(F)OC(F)(F)C(F)(F)OC(F)(F)C(F)(F)OC(F)(F)C(F)(F)C(F)(F)C(F)(F)F,45.8 µM (active) and 44.1 µM (active),–
C=CC(=O)OCCC(F)(F)C(F)(F)C(F)(F)C(F)(F)C(F)(F)C(F)(F)C(F)(F)C(F)(F)F,2.94 µM (active),inactive
Oc1ccc(Cc2ccccc2O)cc1,–,inactive
O=S(=O)(O)C(F)(F)C(F)(F)C(F)(F)C(F)(F)C(F)(F)C(F)(F)C(F)(F)C(F)(F)C(F)(F)C(F)(F)F,–,inactive
OCC(F)(F)C(F)(F)C(F)(F)C(F)(F)C(F)(F)C(F)(F)C(F)(F)C(F)(F)C(F)(F)C(F)(F)C(F)(F)F,–,inactive
Oc1c(Cl)cc(Cl)cc1Sc1cc(Cl)cc(Cl)c1O,–,inactive
O=C(O)CCC(F)(F)C(F)(F)C(F)(F)C(F)(F)C(F)(F)C(F)(F)F,–,inactive
O=C1NS(=O)(=O)c2ccccc21,1.09 µM (active),inactive
CN(Cc1cnc2nc(N)nc(N)c2n1)c1ccc(C(=O)N[C@@H](CCC(=O)O)C(=O)O)cc1,–,inactive
O=P(O)(O)CCC(F)(F)C(F)(F)C(F)(F)C(F)(F)C(F)(F)C(F)(F)F,0.219 µM (active),inactive
CN(CCO)S(=O)(=O)C(F)(F)C(F)(F)C(F)(F)C(F)(F)C(F)(F)C(F)(F)C(F)(F)C(F)(F)F,–,inactive
O=C(O)CCC(F)(F)C(F)(F)C(F)(F)C(F)(F)C(F)(F)F,–,inactive
CCCCCCCCCCCC,35.4 µM (active),inactive

# Tested on: not listed separately
# Experiment: IUF_NPC2c_oligodendrocyte_migration_120hr: Leibniz Research Institute for Environmental Medicine (IUF) 120-hour Neural Progenitor Cell Migration Assay for Oligodendrocyte Migration (NPC2c) (AID 2284297);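 note: O4-positive oligodendrocyte migration distance divided by radial glia migration distance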
# Conditions: not given
# Procedure, shortened: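 Using fetal brain neural progenitor spheres differentiating in N2 medium at 37C, compounds were present for 120 h. Oligodendrocyte migration distance, normalized to radial glia migration, was measured from imaged O4 staining.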
row,Compound,outcome
1,CC(C)c1c(C(=O)Nc2ccccc2)c(-c2ccccc2)c(-c2ccc(F)cc2)n1CC[C@@H](O)C[C@@H](O)CC(=O)O,inactive
2,O=C(CCCN1CCC(O)(c2ccc(Cl)cc2)CC1)c1ccc(F)cc1,inactive
3,CC(=O)Nc1ccc(O)cc1,inactive
4,O=C1NS(=O)(=O)c2ccccc21,inactive

# Tested on: not listed separately
# Experiment: IUF_NPC2a_radial_glia_migration_120hr: Leibniz Research Institute for Environmental Medicine (IUF) 120-hour Neural Progenitor Cell Migration Assay for Radial Glia Migration (NPC2a) (AID 2284298)
# Conditions: not given
# Procedure, shortened: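 Exposure of 0.3 mm primary hNPC spheres runs day 0 to 120 h with a half-volume medium change at day 3. Fixed cells get Hoechst staining; high-content analysis of nuclear positions yields radial glia migration distance per well, compared against DMSO controls.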
Compound,outcome,AC50
CC(C)c1c(C(=O)Nc2ccccc2)c(-c2ccccc2)c(-c2ccc(F)cc2)n1CC[C@@H](O)C[C@@H](O)CC(=O)O,inactive,–
O=C(CCCN1CCC(O)(c2ccc(Cl)cc2)CC1)c1ccc(F)cc1,–,15900 nM (active)
CC(=O)Nc1ccc(O)cc1,inactive,–
O=C1NS(=O)(=O)c2ccccc21,inactive,–
